In PMC4081100, “A DNA-binding-site landscape and regulatory network analysis for NAC transcription factors in Arabidopsis thaliana” one finds binding signal data, which are given here for eight sequences.

Assay in all cases: universal protein binding microarray (PBM); transcription factors of Arabidopsis thaliana; high values mean tight binding
One assay deals with T1, GST-ANAC092(1-176) (Arabidopsis thaliana, UniProt Q9FKA0 1-176).
T1 sequence: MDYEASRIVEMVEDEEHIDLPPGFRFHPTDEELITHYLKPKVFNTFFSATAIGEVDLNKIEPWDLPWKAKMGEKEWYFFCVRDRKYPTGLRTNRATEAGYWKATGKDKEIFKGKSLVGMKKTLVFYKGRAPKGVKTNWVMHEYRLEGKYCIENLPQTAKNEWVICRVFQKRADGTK
The conditions noted are these: protein: recombinant; tags: GST; chain copies: 2; dsDNA, one strand shown. The procedure, abridged:
(§1)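 Binding is expressed as the normalised enrichment score (E-score). Proteins carrying a GST tag, whether NAC-domain, full-length or DNA-binding-domain forms, were induced in cells, and zinc acetate was added for zinc-finger proteins. After purification on glutathione–Sepharose 4B and quantification by A280 or anti-GST western blot, each was applied in duplicate at 200 to 500 nM final to custom all-10-mer Agilent 4 × 180K arrays made double-stranded by primer extension. Gapped and ungapped 8-mers were scored.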

The target of another assay is T2, GST-ANAC019 NAC domain (Arabidopsis thaliana, UniProt Q9C932 14-162).
T2 sequence: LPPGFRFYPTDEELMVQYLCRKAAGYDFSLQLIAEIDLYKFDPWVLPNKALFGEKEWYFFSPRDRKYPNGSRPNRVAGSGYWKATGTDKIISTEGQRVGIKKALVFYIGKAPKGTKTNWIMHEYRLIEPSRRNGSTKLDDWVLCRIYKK
As to conditions: protein: recombinant; tags: GST; chain copies: 2; dsDNA, one strand shown. An outline of the steps: as §1

Another assay concerns the target T3, GST-ANAC055(1-171) (Arabidopsis thaliana, UniProt Q9LDY8 1-171).
T3 sequence: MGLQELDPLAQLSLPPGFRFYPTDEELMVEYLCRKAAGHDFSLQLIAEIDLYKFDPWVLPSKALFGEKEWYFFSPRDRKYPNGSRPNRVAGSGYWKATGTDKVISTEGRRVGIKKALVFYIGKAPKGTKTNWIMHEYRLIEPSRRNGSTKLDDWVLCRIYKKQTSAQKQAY
The conditions noted are these: protein: recombinant; tags: GST; chain copies: 2; dsDNA, one strand shown. The procedure, abridged:
as §1

The next assay addresses T4, GST-ATAF1 NAC domain (Arabidopsis thaliana, UniProt Q39013 7-158).
T4 sequence: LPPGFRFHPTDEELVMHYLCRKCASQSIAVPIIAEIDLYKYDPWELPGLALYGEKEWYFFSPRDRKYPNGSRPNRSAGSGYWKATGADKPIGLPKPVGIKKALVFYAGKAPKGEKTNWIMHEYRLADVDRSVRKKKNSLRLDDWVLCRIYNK
As to conditions: protein: recombinant; tags: GST; chain copies: 2; dsDNA, one strand shown. The procedure, abridged:
as §1

Assay [1] addresses T5, GST-ANAC092(1-285) full length (Arabidopsis thaliana, UniProt Q9FKA0 1-285).
T5 sequence: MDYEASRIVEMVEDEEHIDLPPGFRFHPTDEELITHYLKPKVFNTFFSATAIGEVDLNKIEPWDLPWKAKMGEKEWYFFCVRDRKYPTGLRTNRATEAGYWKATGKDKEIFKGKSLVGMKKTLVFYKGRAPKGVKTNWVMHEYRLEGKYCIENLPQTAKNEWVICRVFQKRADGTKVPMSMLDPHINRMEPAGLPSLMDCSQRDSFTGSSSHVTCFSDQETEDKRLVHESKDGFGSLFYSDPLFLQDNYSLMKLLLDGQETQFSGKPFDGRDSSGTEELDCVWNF
As to conditions: protein: recombinant; tags: GST; chain copies: 2; dsDNA, one strand shown. An outline of the steps: as §1

The target of another assay is T6, GST-NAP(1-166) (Arabidopsis thaliana, UniProt O49255 1-166).
T6 sequence: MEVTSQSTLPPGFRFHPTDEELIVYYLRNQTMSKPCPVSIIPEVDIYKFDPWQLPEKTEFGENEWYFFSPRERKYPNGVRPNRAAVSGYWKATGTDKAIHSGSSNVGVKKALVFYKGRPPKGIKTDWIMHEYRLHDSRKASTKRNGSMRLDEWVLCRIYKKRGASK
The conditions noted are these: protein: recombinant; tags: GST; chain copies: 2; dsDNA, one strand shown. The procedure, abridged:
as §1

The target in the next assay is T7, GST-NST2(1-184) (Arabidopsis thaliana, UniProt Q9M274 1-184).
T7 sequence: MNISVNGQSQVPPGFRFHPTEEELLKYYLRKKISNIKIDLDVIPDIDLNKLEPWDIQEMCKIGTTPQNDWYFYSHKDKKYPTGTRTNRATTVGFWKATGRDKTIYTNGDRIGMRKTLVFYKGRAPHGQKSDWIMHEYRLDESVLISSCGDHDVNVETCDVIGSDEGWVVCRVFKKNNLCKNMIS
The conditions noted are these: protein: recombinant; tags: GST; chain copies: 2; dsDNA, one strand shown. The procedure, abridged:
as §1

A further assay deals with T8, GST-SND1(1-203) (Arabidopsis thaliana, UniProt Q9LPI7 1-203).
T8 sequence: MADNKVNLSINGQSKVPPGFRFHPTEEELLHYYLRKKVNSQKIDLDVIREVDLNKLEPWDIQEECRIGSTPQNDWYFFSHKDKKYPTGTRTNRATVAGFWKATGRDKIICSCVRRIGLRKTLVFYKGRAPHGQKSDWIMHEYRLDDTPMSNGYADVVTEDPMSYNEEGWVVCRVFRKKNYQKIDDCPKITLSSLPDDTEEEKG
The conditions noted are these: protein: recombinant; tags: GST; chain copies: 2; dsDNA, one strand shown. The procedure, abridged: as §1

For another assay, the target named is T9, GST-VND3 NAC domain (Arabidopsis thaliana, UniProt Q9FH59 12-162).
T9 sequence: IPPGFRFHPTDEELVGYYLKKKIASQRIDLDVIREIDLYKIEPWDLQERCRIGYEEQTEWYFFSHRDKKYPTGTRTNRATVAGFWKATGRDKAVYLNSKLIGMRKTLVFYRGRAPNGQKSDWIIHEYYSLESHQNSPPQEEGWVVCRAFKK
As to conditions: protein: recombinant; tags: GST; chain copies: 2; dsDNA, one strand shown. An outline of the steps:
as §1

The target of another assay is T10, GST-VND7 NAC domain (Arabidopsis thaliana, UniProt Q9C8W9 9-158).
T10 sequence: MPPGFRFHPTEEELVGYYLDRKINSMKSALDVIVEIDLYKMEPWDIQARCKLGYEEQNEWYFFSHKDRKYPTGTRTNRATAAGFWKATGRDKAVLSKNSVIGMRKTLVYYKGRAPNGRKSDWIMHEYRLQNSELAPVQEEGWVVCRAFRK
The conditions noted are these: protein: recombinant; tags: GST; chain copies: 2; dsDNA, one strand shown. The procedure, abridged:
as §1

The next assay addresses GST-WRKY1(266-371) (Arabidopsis thaliana, UniProt Q9SI37 266-371). The conditions noted are these: protein: recombinant; tags: GST; dsDNA, one strand shown. An outline of the steps: as §1
The target in another assay is GST-NTL6(1-168) (Arabidopsis thaliana, UniProt Q9SCK6 1-168). As to conditions: protein: recombinant; tags: GST; chain copies: 2; dsDNA, one strand shown. The procedure, abridged: as §1
Sequence of GST-NTL6(1-168) (Q9SCK6 1-168): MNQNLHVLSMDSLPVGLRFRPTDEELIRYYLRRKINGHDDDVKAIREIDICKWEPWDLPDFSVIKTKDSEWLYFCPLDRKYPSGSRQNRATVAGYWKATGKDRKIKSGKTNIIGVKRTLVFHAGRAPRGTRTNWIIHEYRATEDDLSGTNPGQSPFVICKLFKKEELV
The next assay deals with T11, GST-NTL8 NAC domain (Arabidopsis thaliana, UniProt Q9XIN7 14-156).
T11 sequence: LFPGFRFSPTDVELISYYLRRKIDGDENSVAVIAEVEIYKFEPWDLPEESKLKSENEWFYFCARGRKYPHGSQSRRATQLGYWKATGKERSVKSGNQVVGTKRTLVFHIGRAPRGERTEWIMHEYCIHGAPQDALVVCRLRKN
As to conditions: protein: recombinant; tags: GST; chain copies: 2; dsDNA, one strand shown. An outline of the steps:
as §1

Sequence of GST-WRKY1(266-371) (Q9SI37 266-371): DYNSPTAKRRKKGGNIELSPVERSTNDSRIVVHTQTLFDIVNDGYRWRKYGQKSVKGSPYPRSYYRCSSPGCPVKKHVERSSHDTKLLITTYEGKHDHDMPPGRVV

Consider ACACGTCT, for which the binding signal with GST-ANAC092(1-176) was found to be 0.422 E-score; with GST-ANAC019 NAC domain it was 0.459 E-score; with GST-ANAC055(1-171) it was 0.405 E-score; with GST-ATAF1 NAC domain, 0.393 E-score; in assay [1], 0.425 E-score; in the assay with GST-NAP(1-166) it was 0.346 E-score. Besides, the binding signal was found to be 0.168 E-score in the assay with GST-NST2(1-184); 0.174 E-score in the assay with GST-SND1(1-203); 0.396 E-score with GST-VND3 NAC domain; 0.421 E-score in the assay with GST-VND7 NAC domain; 0.114 E-score with GST-WRKY1(266-371).
As for GAAAGGAA, the binding signal in the assay with GST-ANAC092(1-176) amounted to 0.21 E-score; in the assay with GST-NTL6(1-168), 0.32 E-score; with GST-ANAC019 NAC domain, 0.134 E-score; in the assay with GST-ANAC055(1-171), 0.168 E-score; in the assay with GST-ATAF1 NAC domain, 0.188 E-score; in assay [1], 0.2 E-score. The binding signal amounted to 0.228 E-score with GST-NST2(1-184); 0.422 E-score with GST-NTL8 NAC domain; 0.234 E-score with GST-SND1(1-203); 0.209 E-score in the assay with GST-VND3 NAC domain; 0.231 E-score in the assay with GST-VND7 NAC domain; 0.0968 E-score with GST-WRKY1(266-371).
Regarding ATAAGTAA, the binding signal with GST-ANAC092(1-176) was 0.318 E-score; with GST-NTL6(1-168), 0.434 E-score; in the assay with GST-ANAC055(1-171), 0.181 E-score; with GST-ATAF1 NAC domain, 0.246 E-score; in assay [1], 0.363 E-score; in the assay with GST-NST2(1-184), 0.29 E-score. In addition, the binding signal with GST-NTL8 NAC domain stood at 0.167 E-score; in the assay with GST-SND1(1-203), 0.311 E-score; with GST-VND3 NAC domain, 0.264 E-score; with GST-VND7 NAC domain, 0.18 E-score; in the assay with GST-WRKY1(266-371), 0.142 E-score.
With AAGTCTAC, the binding signal was found to be 0.0876 E-score with GST-ANAC092(1-176); 0.202 E-score with GST-NTL6(1-168); 0.158 E-score in the assay with GST-ANAC055(1-171); 0.0826 E-score in the assay with GST-ATAF1 NAC domain; 0.103 E-score in the assay with GST-NST2(1-184); 0.0865 E-score with GST-SND1(1-203). The binding signal with GST-VND3 NAC domain amounted to 0.0561 E-score; in the assay with GST-VND7 NAC domain it was 0.0651 E-score; in the assay with GST-WRKY1(266-371) it was 0.412 E-score.
For the sequence GTTCCGTA, the binding signal stood at 0.351 E-score with GST-ANAC092(1-176); 0.43 E-score in the assay with GST-ANAC019 NAC domain; 0.448 E-score in the assay with GST-ANAC055(1-171); 0.438 E-score with GST-ATAF1 NAC domain; 0.373 E-score in assay [1]; 0.455 E-score in the assay with GST-NAP(1-166). The binding signal in the assay with GST-NST2(1-184) is 0.179 E-score; in the assay with GST-SND1(1-203), 0.377 E-score; with GST-VND3 NAC domain, 0.375 E-score; with GST-VND7 NAC domain it was 0.439 E-score; with GST-WRKY1(266-371), 0.0936 E-score.
Consider ACGCAATA, for which the binding signal amounted to 0.444 E-score with GST-ANAC092(1-176); 0.233 E-score with GST-ANAC019 NAC domain; 0.212 E-score with GST-ANAC055(1-171); 0.166 E-score with GST-ATAF1 NAC domain; 0.447 E-score in assay [1]; 0.301 E-score with GST-NAP(1-166). Further, the binding signal was 0.288 E-score with GST-NST2(1-184); 0.0551 E-score with GST-NTL8 NAC domain; 0.419 E-score in the assay with GST-SND1(1-203); 0.312 E-score with GST-VND3 NAC domain; 0.288 E-score with GST-VND7 NAC domain; 0.0639 E-score in the assay with GST-WRKY1(266-371).
Take CAACACGC: the binding signal with GST-ANAC092(1-176) amounted to 0.418 E-score; with GST-ANAC019 NAC domain it was 0.304 E-score; with GST-ANAC055(1-171), 0.227 E-score; in the assay with GST-ATAF1 NAC domain, 0.172 E-score; in [1], 0.436 E-score; in the assay with GST-NAP(1-166), 0.252 E-score. Further, the binding signal came out at 0.229 E-score with GST-NST2(1-184); 0.0505 E-score in the assay with GST-NTL8 NAC domain; 0.259 E-score with GST-SND1(1-203); 0.162 E-score in the assay with GST-VND3 NAC domain; 0.218 E-score in the assay with GST-VND7 NAC domain; 0.125 E-score with GST-WRKY1(266-371).
On to TAAGTCAA, for which the binding signal with GST-NTL6(1-168) stood at 0.268 E-score; with GST-ANAC055(1-171), 0.121 E-score; with GST-ATAF1 NAC domain, 0.208 E-score; in [1] it was 0.158 E-score; with GST-NST2(1-184), 0.172 E-score; with GST-SND1(1-203), 0.175 E-score. Also, the binding signal is 0.0988 E-score with GST-VND3 NAC domain, 0.145 E-score in the assay with GST-VND7 NAC domain and 0.483 E-score with GST-WRKY1(266-371).
